In PubChem BioAssay AID797 (University of Pittsburgh Molecular Library Screening Center, 2007):
Hit rate of the full screen: of about 200,000 compounds, about 110 (0.055%) were called active. No stated cut-off is given here; in the data, active means inhibition above about 50%; inactive means the rest. For the sample, actives were picked, then their nearest neighbours and some compounds at random.

These compounds were tested against Serine/threonine-protein kinase D1 (Homo sapiens) (UniProt Q15139) (assay: inhibitors of human PKD1 kinase, biochemical, fluorescence polarization (AID 797)). Details: PKD1 kinase fluorescence polarization assay; stronger effect = higher value; concentration not given here.
Chain of Serine/threonine-protein kinase D1 (Homo sapiens) (Q15139 whole entry, looked up): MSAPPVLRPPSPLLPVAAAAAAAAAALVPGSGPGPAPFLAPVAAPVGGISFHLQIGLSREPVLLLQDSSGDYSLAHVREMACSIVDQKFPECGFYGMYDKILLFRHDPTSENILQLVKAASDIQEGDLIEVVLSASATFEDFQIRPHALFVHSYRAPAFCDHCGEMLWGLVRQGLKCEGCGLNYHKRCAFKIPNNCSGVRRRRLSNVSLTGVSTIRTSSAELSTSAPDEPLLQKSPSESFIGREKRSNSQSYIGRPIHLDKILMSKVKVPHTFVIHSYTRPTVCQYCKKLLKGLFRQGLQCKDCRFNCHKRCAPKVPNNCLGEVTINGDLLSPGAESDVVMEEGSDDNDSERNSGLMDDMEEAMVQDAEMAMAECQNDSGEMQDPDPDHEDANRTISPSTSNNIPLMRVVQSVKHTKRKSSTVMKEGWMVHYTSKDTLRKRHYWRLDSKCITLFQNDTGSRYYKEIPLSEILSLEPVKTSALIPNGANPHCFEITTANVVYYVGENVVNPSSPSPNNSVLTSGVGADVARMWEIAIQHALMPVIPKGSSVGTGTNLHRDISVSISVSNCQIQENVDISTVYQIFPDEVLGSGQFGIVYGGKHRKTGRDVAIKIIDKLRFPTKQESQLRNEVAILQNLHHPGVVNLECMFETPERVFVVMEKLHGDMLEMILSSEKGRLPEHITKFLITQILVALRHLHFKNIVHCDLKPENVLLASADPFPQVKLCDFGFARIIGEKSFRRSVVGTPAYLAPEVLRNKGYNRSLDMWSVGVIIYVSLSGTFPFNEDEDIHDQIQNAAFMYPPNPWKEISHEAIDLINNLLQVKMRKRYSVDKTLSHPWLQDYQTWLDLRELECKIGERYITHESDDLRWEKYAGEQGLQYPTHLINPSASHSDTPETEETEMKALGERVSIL
In the case of `CN(CCc1cnn(C)c1)Cc1cn(C)nc1-c1ccccc1F`, the inhibition is reported as 0.1% (inactive).
In the case of `COc1ccccc1/C=N\Nc1cc(C)nc(-n2nc(C)cc2C)n1`, the inhibition is reported as 2.16% (inactive).
In the case of `O=C(NC(=S)N1CCN(Cc2ccccc2)CC1)c1ccccc1`, the inhibition is reported as -10.3% (inactive).
`O=C(CCCc1ccccc1)NCc1ccccc1` was tested, and the inhibition was -6.66% (inactive).
With `CC1CCN(c2ccc(C(=O)NCc3ccc4c(c3)OCO4)cc2[N+](=O)[O-])CC1` the inhibition was 0.75% (inactive).
`Cc1cc(N/N=C/c2ccccc2F)c2ccccc2n1` was tested, and the inhibition was 4.69% (inactive).
`CCN(CC(=O)Nc1ccccc1OC)C(=O)Cn1cnc2ccccc2c1=O` was tested, and the inhibition was 7.55% (inactive).
With `CCCCN(CC(=O)NC(C)(C)C)C(=O)C(=O)Nc1ccc2c(c1)OCCO2` the inhibition was 1.16% (inactive).
With `COc1cc(OC)c(C2=NOC(C(=O)Nc3c(C)n(C)n(-c4ccccc4)c3=O)C2)cc1Cl` (stereo not given) the inhibition was 5.19% (inactive).
`OC(CNCc1ccc(Cl)c(Cl)c1)c1ccccc1` (stereo not given) was tested, and the inhibition was -3.03% (inactive).
`CN(Cc1ccc2nsnc2c1)Cc1nc(Cc2cccc(F)c2)no1` was tested, and the inhibition was 5.24% (inactive).
In the case of `O=Cc1ccc(Oc2cccc(C(F)(F)F)c2)nc1`, the inhibition is reported as 7.02% (inactive).
`Cc1cccc(NS(=O)(=O)c2ccc(C)c(C(N)=O)c2)c1` was tested, and the inhibition was -2.59% (inactive).
With `CCOC(=O)Cc1ncccc1C(=O)Nc1ccc(OC(F)(F)F)cc1` the inhibition was -0.72% (inactive).
`Nc1cccc(-c2cc(-c3ccccc3)nc(-c3cccc(N)c3)n2)c1` was tested, and the inhibition was -18.9% (inactive).
For `C=CCn1cc(-c2cccc(C(F)(F)F)c2)cc(C#N)c1=O`, the inhibition was 7.22% (inactive).
`CSc1cccc(NC(=S)N(Cc2ccccc2)Cc2ccccn2)c1` was tested, and the inhibition was -9.2% (inactive).
In the case of `O=C(NC1(C(F)(F)F)NC(=O)N(C2CCCCC2)C1=O)c1ccco1` (stereo not given), the inhibition is reported as -4.49% (inactive).
`Cn1c(=O)c2cc(S(=O)(=O)NCCC(=O)Nc3ccc(F)cc3F)ccc2n(C)c1=O` was tested, and the inhibition was -2.88% (inactive).
`COCCSc1nnc(NC(=O)c2cc(OC)c(OC)cc2[N+](=O)[O-])s1` was tested, and the inhibition was -3.97% (inactive).
For `CCC(C)NCC(=O)Nc1ccc([N+](=O)[O-])cc1C(=O)Nc1ccccc1F` (stereo not given), the inhibition was -10.9% (inactive).
`O=C(NN1C(=O)C2C3C=CC(O3)C2C1=O)c1ccccc1` (stereo not given) was tested, and the inhibition was -7.27% (inactive).
`Cc1ccccc1NS(=O)(=O)CCCCC(Cl)(Cl)Cl` was tested, and the inhibition was -2.05% (inactive).
With `O=C1/C(=C/c2cccs2)CCC1C1CCCC1` (stereo not given) the inhibition was -1.44% (inactive).
In the case of `CCn1nc(C)c(/C=N/NC(=O)Cc2ccc(Cl)cc2)c1C`, the inhibition is reported as 3.28% (inactive).
`CCn1c2ccccc2c2cc(NC(=O)COC(=O)c3ccccc3Br)ccc21` was tested, and the inhibition was -14.8% (inactive).
`Cc1ccc2cc(CCNC(=O)c3c(-c4ccccc4Cl)noc3C)c(=O)[nH]c2c1` was tested, and the inhibition was 0.32% (inactive).
`CN1C(=O)/C(=C\c2ccc(-c3ccccc3)o2)SC1=S` was tested, and the inhibition was -6.62% (inactive).
In the case of `CN1CCN(C(=O)C2=C[C@H](c3ccc4c(c3)OCO4)C[C@H](OCc3ccc(CO)cc3)O2)CC1`, the inhibition is reported as -5.9% (inactive).
With `COc1cccc(NC(=O)C(Sc2nnnn2C)c2ccccc2)c1` (stereo not given) the inhibition was 9.09% (inactive).
`O=C(COc1nc2ccccc2nc1N1CCOCC1)NCC(F)(F)F` was tested, and the inhibition was -0.08% (inactive).
With `Cc1cc(C(=O)NNC(=S)NC(C)c2ccccc2)cs1` (stereo not given) the inhibition was 5.7% (inactive).
With `CCS(=O)(=O)c1ccc2c(c1)N(S(=O)(=O)c1ccccc1)CC(C(=O)O)O2` (stereo not given) the inhibition was 2.03% (inactive).
With `COc1cccc(CNC(=O)CCN2C(=S)NC(C)(C)CC2C)c1` (stereo not given) the inhibition was 16.6% (inactive).
In the case of `Cc1ccc(NC(=O)Cn2c(=O)n(CCC(=O)NC3CCN(Cc4ccccc4)CC3)c(=O)c3ccccc32)cc1`, the inhibition is reported as 0.69% (inactive).
`COc1ccc(-c2ccc(CCC(=O)O)n2-c2ccc(O)cc2)cc1` was tested, and the inhibition was -3.57% (inactive).
In the case of `COc1ccc2ccccc2c1CNc1nnnn1C`, the inhibition is reported as -8.73% (inactive).
In the case of `Cn1c(CCC(=O)Nc2ccccc2F)nnc1SCC(=O)Nc1ccccc1Cl`, the inhibition is reported as -1.31% (inactive).
With `N#Cc1cccc(Nc2c3c(nc4ccccc24)CCCC3)c1` the inhibition was 1.12% (inactive).
In the case of `CCc1nnc(NC(=O)CSc2nc(SC)ns2)s1`, the inhibition is reported as 1.32% (inactive).
With `C=CCC(C(=O)c1ccccc1)[N+](C)(C)CC=C` (stereo not given) the inhibition was -3.34% (inactive).
With `O=C(Nc1cc(S(=O)(=O)N2CCOCC2)ccc1Cl)c1cc(=O)c2ccccc2o1` the inhibition was -4.37% (inactive).
With `COc1ccc(NC(=O)c2sc(N3CCOCC3)nc2-c2ccccc2)c(OC)c1` the inhibition was -1.24% (inactive).
With `O=C(COc1ccc(-c2ccccc2)cc1)NN=C1CCCC1` the inhibition was -5.5% (inactive).
In the case of `CCCC1(C(=O)OC)NC(c2ccco2)C2C(=O)N(C)C(=O)C21` (stereo not given), the inhibition is reported as -3.52% (inactive).
For `Cc1cccc(/C(N)=N/OC(=O)c2ccccc2Cl)c1`, the inhibition was -1.38% (inactive).
For `O=C(CCc1ccccc1)NNC(=O)c1ccc(Br)cc1`, the inhibition was 4.58% (inactive).
With `COc1ccc(S(=O)(=O)N2CCN(C(=O)NC3CCCCC3)CC2)cc1` the inhibition was -1.15% (inactive).
With `O=C(Nc1nnc(C2COc3ccccc3O2)o1)c1ccc(F)cc1` (stereo not given) the inhibition was -1.94% (inactive).
`O=C(OC1CCOC1=O)c1cccc(S(=O)(=O)Nc2ccc(F)cc2)c1` (stereo not given) was tested, and the inhibition was 1.98% (inactive).
For `C/C(=N\OCC(=O)Nc1ccc(Br)cc1)c1cccs1`, the inhibition was -6.23% (inactive).
In the case of `CCOC(=O)c1cnc(SCC(=O)Nc2ccccc2C(=O)OC)nc1N`, the inhibition is reported as -2.4% (inactive).
`COC(=O)C1=C(C)N(c2ccc(C)cc2)/C(=C/c2ccc(O)cc2)C1=O` was tested, and the inhibition was 1.38% (inactive).
In the case of `N=C1C(c2nc3ccccc3s2)=C(O)CN1NC(=O)c1ccc([N+](=O)[O-])cc1`, the inhibition is reported as -8.3% (inactive).
`Cc1ccc(NC(=O)CN2CCC(C(N)=O)CC2)cc1[N+](=O)[O-]` was tested, and the inhibition was 5.71% (inactive).
`Cc1ccc(C(=O)Cc2nnc(C)s2)cc1` was tested, and the inhibition was 1.06% (inactive).
`CC(NC(=O)C(=O)N/N=C/c1ccc(Cl)cc1)c1ccccc1` (stereo not given) was tested, and the inhibition was -2.86% (inactive).
For `c1ccc(-c2csc(N3CCc4ccccc4C3)n2)cc1`, the inhibition was -5.96% (inactive).
For `CCc1ccc(-c2cc(C(=O)NN3CCN(C)CC3)c3ccccc3n2)cc1`, the inhibition was 6.48% (inactive).
`Cc1cc(C(=O)CC#N)c(C)n1-c1c(C)n(C)n(-c2ccccc2)c1=O` was tested, and the inhibition was -2.44% (inactive).
With `CN(C)CCCNC(=O)/C=C/c1ccc(OCc2c(F)cccc2Cl)cc1` the inhibition was -5.92% (inactive).
In the case of `CCN(CC)CC1(O)CCN(C(=O)c2ccc(Cl)c(Cl)c2)CC1`, the inhibition is reported as 6.8% (inactive).
In the case of `CCOc1ccc(-n2c(SCC(=O)NC3CCS(=O)(=O)C3)nnc2-c2cccnc2)cc1` (stereo not given), the inhibition is reported as 0.66% (inactive).
For `O=C(O)c1cccc(N2C(=O)Nc3ccccc3N2O)c1`, the inhibition was 7.76% (inactive).
For `N#Cc1ccc(-c2nc3cc(C#N)c(C#N)cc3nc2-c2ccccc2)cc1C#N`, the inhibition was 9.6% (inactive).
`O=C(CC1SC(=Nc2ccccc2F)N(CCN2CCOCC2)C1=O)Nc1ccc(F)cc1F` (stereo not given) was tested, and the inhibition was 1.23% (inactive).
In the case of `CC(C)(C)c1nnc(N/N=C/c2ccc(O)cc2)n(N)c1=O`, the inhibition is reported as -3.71% (inactive).
For `CCC1CO/C(=C(\C(=C(Cl)Cl)N2CCOCC2)[N+](=O)[O-])N1` (stereo not given), the inhibition was -0.65% (inactive).
With `O=C(Cc1ccc([N+](=O)[O-])cc1)N/N=C/c1ccco1` the inhibition was -4.83% (inactive).
For `O=C(CSc1ncnc2c1nnn2Cc1ccc(F)cc1)NC1CCCC1`, the inhibition was -10.6% (inactive).
For `CC1(C)CC(=O)C2=C(C1)N=C1SCCC(=O)N1C2c1ccc(C(F)(F)F)cc1` (stereo not given), the inhibition was -8.04% (inactive).
In the case of `O=C1CCCC2=C1C(c1cccs1)CC(=O)N2c1ccc(F)cc1` (stereo not given), the inhibition is reported as -3.47% (inactive).
In the case of `NC(=O)c1ncc(C(F)(F)F)cc1Oc1ccc(F)cc1`, the inhibition is reported as -8.91% (inactive).
In the case of `CC(Oc1ccc(Cl)cc1)c1ccnn1S(C)(=O)=O` (stereo not given), the inhibition is reported as -7.83% (inactive).
With `COC(=O)c1ccc(OCC(O)CN(CCO)CC(O)Cn2ccc3ccccc32)cc1` (stereo not given) the inhibition was 3.96% (inactive).
In the case of `COc1cccc2cc(/C(C)=N/NC(=O)c3ccco3)oc12`, the inhibition is reported as 5.6% (inactive).
For `CCOc1ccc(N2C(=O)Nc3ccccc3C2(O)C(=O)NCc2ccco2)cc1` (stereo not given), the inhibition was -4.75% (inactive).
In the case of `Cc1cccc(C(=O)OC(C)CN2CCN(C)CC2)c1` (stereo not given), the inhibition is reported as 1.4% (inactive).
In the case of `CN1CCN(c2ccc(S(=O)(=O)N3CCCCC3)cc2NC(=O)Cc2ccccc2F)CC1`, the inhibition is reported as -6.13% (inactive).
For `Cc1ccc(O)c(-c2cc(C(=O)NCc3ccccc3)[nH]n2)c1`, the inhibition was -6.87% (inactive).
In the case of `Cc1scc(C(=O)NNC(=S)NCc2ccccc2)c1C`, the inhibition is reported as -7.68% (inactive).
With `COC(=O)[C@@H]1CC[C@H](C)[C@@H](c2ccc(C)cc2)N1C(=O)c1ccc(/C=N/O[C@H](C)c2cn([C@@H]3COC[C@H]3O)nn2)cc1` the inhibition was -8.4% (inactive).
`COC(=O)C1(O)CC(C(C)C)=NN1C(=O)c1ccc(Cl)cc1` (stereo not given) was tested, and the inhibition was -10.1% (inactive).
`CC(C)(C)NC(=O)NC(=O)CN1CCC(Cc2ccccc2)CC1` was tested, and the inhibition was -4.14% (inactive).
`Cc1onc(C(=O)NCc2ccc(F)cc2)c1[N+](=O)[O-]` was tested, and the inhibition was 0.1% (inactive).
With `CCN1CN(Cc2ccccc2)CNC1=S` the inhibition was -12% (inactive).
In the case of `CN(CC(=O)Nc1ccccc1F)CC(=O)Nc1ccccc1Br`, the inhibition is reported as -7.89% (inactive).
With `Cc1onc(C(=O)NN)c1C(=O)N1CCN(C(c2ccccc2)c2ccccc2)CC1` the inhibition was 6.23% (inactive).
`Cc1ccc(NC(=O)C2CCCN(S(=O)(=O)c3c(C)noc3C)C2)c(C)c1` (stereo not given) was tested, and the inhibition was 72.5% (active).
In the case of `COc1cc2c(cc1OC)C(Nc1ccc(S(N)(=O)=O)cc1)=NC(C)(C)C2`, the inhibition is reported as -5.13% (inactive).
With `Brc1c(CSc2nncc3ccccc23)nc2ccccn12` the inhibition was 7.29% (inactive).
`O=C(c1ccccc1)c1ccc(OCC(O)CN2CCCC2)cc1` (stereo not given) was tested, and the inhibition was 13.5% (inactive).
In the case of `O=C(NC1CCCCC1)C1CC(=O)N(CCc2ccccc2)C1` (stereo not given), the inhibition is reported as -8.12% (inactive).
With `COc1cccc(C2SCC(=O)N2c2cccc(C)c2)c1OC` (stereo not given) the inhibition was -7.34% (inactive).
`CN1CCN(C(c2cc3cc4c(cc3[nH]c2=O)OCCO4)c2nnnn2C2CCCC2)CC1` (stereo not given) was tested, and the inhibition was -0.35% (inactive).
